# Measured values: the supplement of paper PMC6992640
# Tested on: UCD52 (cells of a triple-negative basal-like breast cancer xenograft)
# Test: cell viability of combination (% of vehicle); higher = less cytotoxic
# Conditions: 1 µM; 72 h; partner dose: 10 nM
# Description: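 PDX cells were treated for 72 h with each drug at 1 µM plus carfilzomib (10 nM; 100 nM for WHIM2). Luciferase viability is expressed as percent of vehicle.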
row,SMILES,cell viability of combination
1,CN(C(=O)CN(CCO)CC(=O)N(C)C(C)(C)Cc1ccccc1)C(C)(C)Cc1ccccc1 [Oxethazaine] + CC(C)C[C@H](NC(=O)[C@H](CCc1ccccc1)NC(=O)CN1CCOCC1)C(=O)N[C@@H](Cc1ccccc1)C(=O)N[C@@H](CC(C)C)C(=O)[C@@]1(C)CO1 [Carfilzomib],66.5
2,CC(NCCCc1cccc(C(F)(F)F)c1)c1cccc2ccccc12.Cl (configuration not stated) [Cinacalcet HCl] + CC(C)C[C@H](NC(=O)[C@H](CCc1ccccc1)NC(=O)CN1CCOCC1)C(=O)N[C@@H](Cc1ccccc1)C(=O)N[C@@H](CC(C)C)C(=O)[C@@]1(C)CO1 [Carfilzomib],59.9
3,Clc1ccc(C(Cn2ccnc2)OCc2ccsc2Cl)c(Cl)c1 (configuration not stated) [Tioconazole] + CC(C)C[C@H](NC(=O)[C@H](CCc1ccccc1)NC(=O)CN1CCOCC1)C(=O)N[C@@H](Cc1ccccc1)C(=O)N[C@@H](CC(C)C)C(=O)[C@@]1(C)CO1 [Carfilzomib],62.5
4,Cn1cnc2c(F)c(Nc3ccc(Br)cc3F)c(C(=O)NOCCO)cc21 + CC(C)C[C@H](NC(=O)[C@H](CCc1ccccc1)NC(=O)CN1CCOCC1)C(=O)N[C@@H](Cc1ccccc1)C(=O)N[C@@H](CC(C)C)C(=O)[C@@]1(C)CO1 [Carfilzomib],50.1
5,CC(Oc1cc(-c2cnn(C3CCNCC3)c2)cnc1N)c1c(Cl)ccc(F)c1Cl [(R)-Crizotinib] + CC(C)C[C@H](NC(=O)[C@H](CCc1ccccc1)NC(=O)CN1CCOCC1)C(=O)N[C@@H](Cc1ccccc1)C(=O)N[C@@H](CC(C)C)C(=O)[C@@]1(C)CO1 [Carfilzomib],49.1
6,Cc1c(-c2ccc(O)cc2)n(Cc2ccc(OCCN3CCCCCC3)cc2)c2ccc(O)cc12.Cl [Bazedoxifene HCl] + CC(C)C[C@H](NC(=O)[C@H](CCc1ccccc1)NC(=O)CN1CCOCC1)C(=O)N[C@@H](Cc1ccccc1)C(=O)N[C@@H](CC(C)C)C(=O)[C@@]1(C)CO1 [Carfilzomib],64.4
7,Cc1cn(-c2cc(NC(=O)c3ccc(C)c(Nc4nccc(-c5cccnc5)n4)c3)cc(C(F)(F)F)c2)cn1 [Nilotinib(AMN-107)] + CC(C)C[C@H](NC(=O)[C@H](CCc1ccccc1)NC(=O)CN1CCOCC1)C(=O)N[C@@H](Cc1ccccc1)C(=O)N[C@@H](CC(C)C)C(=O)[C@@]1(C)CO1 [Carfilzomib],45.7
8,COc1ccccc1OCCNCC(O)COc1cccc2[nH]c3ccccc3c12 (configuration not stated) [Carvedilol] + CC(C)C[C@H](NC(=O)[C@H](CCc1ccccc1)NC(=O)CN1CCOCC1)C(=O)N[C@@H](Cc1ccccc1)C(=O)N[C@@H](CC(C)C)C(=O)[C@@]1(C)CO1 [Carfilzomib],61.4
9,Cc1cc(-n2c(=O)[nH]c(=O)n(C)c2=O)ccc1Oc1ccc(SC(F)(F)F)cc1 [Toltrazuril] + CC(C)C[C@H](NC(=O)[C@H](CCc1ccccc1)NC(=O)CN1CCOCC1)C(=O)N[C@@H](Cc1ccccc1)C(=O)N[C@@H](CC(C)C)C(=O)[C@@]1(C)CO1 [Carfilzomib],61
10,CC(C)(C)Cn1c(N)nc2ccc(-c3[nH]c(C(C)(C)C)nc3-c3ccc(F)cc3)nc21.CS(=O)(=O)O.CS(=O)(=O)O + CC(C)C[C@H](NC(=O)[C@H](CCc1ccccc1)NC(=O)CN1CCOCC1)C(=O)N[C@@H](Cc1ccccc1)C(=O)N[C@@H](CC(C)C)C(=O)[C@@]1(C)CO1 [Carfilzomib],29.3
11,CCc1c(Cl)c(O)c(Cl)c(O)c1C(=O)OC1C(C)OC(OCC2=CC=CCC(O)C(C)=CC(CC)C(OC3OC(C)(C)C(OC(=O)C(C)C)C(O)C3O)C(C)=CC(C)=CCC(C(C)O)OC2=O)C(OC)C1O (configuration not stated) [Fidaxomicin] + CC(C)C[C@H](NC(=O)[C@H](CCc1ccccc1)NC(=O)CN1CCOCC1)C(=O)N[C@@H](Cc1ccccc1)C(=O)N[C@@H](CC(C)C)C(=O)[C@@]1(C)CO1 [Carfilzomib],62.7
12,CN1CCC(COc2cnc(-c3cccc(Cn4nc(-c5cccc(C#N)c5)ccc4=O)c3)nc2)CC1 + CC(C)C[C@H](NC(=O)[C@H](CCc1ccccc1)NC(=O)CN1CCOCC1)C(=O)N[C@@H](Cc1ccccc1)C(=O)N[C@@H](CC(C)C)C(=O)[C@@]1(C)CO1 [Carfilzomib],57
13,CNCCC(Oc1ccc(C(F)(F)F)cc1)c1ccccc1.Cl (configuration not stated) [Fluoxetine HCl] + CC(C)C[C@H](NC(=O)[C@H](CCc1ccccc1)NC(=O)CN1CCOCC1)C(=O)N[C@@H](Cc1ccccc1)C(=O)N[C@@H](CC(C)C)C(=O)[C@@]1(C)CO1 [Carfilzomib],52.6
14,Cl.O.O=C1Cc2cc(CCN3CCN(c4nsc5ccccc45)CC3)c(Cl)cc2N1 [Ziprasidone hydrochloride monohydrate] + CC(C)C[C@H](NC(=O)[C@H](CCc1ccccc1)NC(=O)CN1CCOCC1)C(=O)N[C@@H](Cc1ccccc1)C(=O)N[C@@H](CC(C)C)C(=O)[C@@]1(C)CO1 [Carfilzomib],64.2
15,Cc1cccc(CN2CCN(C(c3ccccc3)c3ccc(Cl)cc3)CC2)c1.Cl.Cl (configuration not stated) [Meclizine 2HCl] + CC(C)C[C@H](NC(=O)[C@H](CCc1ccccc1)NC(=O)CN1CCOCC1)C(=O)N[C@@H](Cc1ccccc1)C(=O)N[C@@H](CC(C)C)C(=O)[C@@]1(C)CO1 [Carfilzomib],57.2
16,CNC(=O)c1cc(Oc2ccc(NC(=O)Nc3ccc(Cl)c(C(F)(F)F)c3)c(F)c2)ccn1 [Regorafenib] + CC(C)C[C@H](NC(=O)[C@H](CCc1ccccc1)NC(=O)CN1CCOCC1)C(=O)N[C@@H](Cc1ccccc1)C(=O)N[C@@H](CC(C)C)C(=O)[C@@]1(C)CO1 [Carfilzomib],58.6
17,COCCn1c2c([n+](Cc3cnccn3)c1C)C(=O)c1ccccc1C2=O.[Br-] + CC(C)C[C@H](NC(=O)[C@H](CCc1ccccc1)NC(=O)CN1CCOCC1)C(=O)N[C@@H](Cc1ccccc1)C(=O)N[C@@H](CC(C)C)C(=O)[C@@]1(C)CO1 [Carfilzomib],17.4
